Measured values as given in PubChem BioAssay AID1508622 (National Center for Advancing Translational Sciences (NCATS), 2021).
Values without a mark were called inactive. The source made the active and inactive calls. Calls come from the whole dose curve; as a rule, active = well fitted activation curve with a large enough effect; inconclusive = small, poorly fitted or top-dose-only effect; inactive = no such curve, though single readings can be large or run the other way.

Experiment: Confirmatory qHTS for Identification of Small Molecule Activators of Huntingtin-Antisense Promoter Activity
Settings: HEK293 HTT-AS promoter firefly luciferase reporter, 24 h; series mostly up to 57.5 µM; activity change, positive = activation: at the top concentration
How it was run: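 Activity normalized between vehicle control (0%) and zero RLU (-100%) from firefly luminescence (Dual-Glo). Compounds, up to 57.5 uM final, incubated 24 h at 37C on HEK293 reporter cells plated 24 h earlier.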
Potency is the fitted concentration of half-maximal effect.

Compound | activity change, positive = activation | Potency
Cc1ccc(CSC2=Nc3ccccc3C3=NC(CC(=O)NC4CCCCC4)C(=O)N23)cc1 (stereo not drawn) | 26.1% | 
Cc1nc(-c2ccc(S(=O)(=O)Nc3ccc(C)c(N(C)C)c3)cc2)co1 | -93.7% | 
COc1ccccc1NC(=O)CN1C(=O)C(C)(C)c2ccccc21 | -10.4% | 
Cc1ccccc1Nc1c(-c2cccnc2)nc2cccc(C)n12 | -54.6% | 
CCCN(C(=O)COc1cc(=O)n(CC)c2ccccc12)c1ccc(C(C)C)cc1 | -11.8% | 
CCOC(=O)c1cnc2ccc(OCC)cc2c1Nc1ccc(OCc2ccccc2Cl)cc1 | -84.3% | 
Cc1cccc(Nc2nc(Nc3cccc(C)c3)nc(N3CCOCC3)n2)c1 | -13.7% | 
CCc1ccc2c(c1)-c1ccccc1S(=O)(=O)N2CC(=O)N1CCCCC1 |  | 9.53 µM (active)
CC(=O)N1CCCc2cc(S(=O)(=O)N3CCN(c4ccccc4F)CC3)ccc21 | -37% | 
O=C(NCc1cccnc1)C(=O)NCC(c1cccnc1)N1CCN(c2ccccc2F)CC1 (stereo not drawn) | -8.55% | 
COc1ccc2nc(N3CCN(C(=O)CS(=O)(=O)c4ccc(C)cc4)CC3)sc2c1 | -25.5% | 
CCC(C(=O)NCc1ccc(OC)c(OC)c1)n1nc(C)c2c(C)n(-c3ccc(C)cc3)nc2c1=O (stereo not drawn) | -57.8% | 
CCc1nnc2n1N(C(C)=O)C(c1ccc(C(C)(C)C)cc1)=C(C(C)=O)S2 | -94.1% | 
Cc1cccc(N2CCN(S(=O)(=O)c3ccc4c(c3)C(C(C)C)C(=O)N4)CC2)c1C (stereo not drawn) | -93.9% | 
COc1ccc(NC(=O)c2ccc(-c3nc(CSc4ccccc4)c(C)o3)cc2)cc1OC | -38.6% | 
CCOc1ccc(S(=O)(=O)NCCc2sc3nc(-c4ccc(C)cc4)nn3c2C)cc1 | -92.1% | 
COc1ccccc1N1CCN(C(CNC(=O)C(=O)NCCc2ccccc2)c2cccnc2)CC1 (stereo not drawn) | -46.1% | 
O=C(NCc1cccc(Cl)c1)C1CCCN(c2nn3cc(-c4ccc(F)cc4)nc3s2)C1 (stereo not drawn) | -56.7% | 
CCOC(=O)C1CCN(C(=O)Cn2c(-c3cccs3)cc3cc(Cl)ccc32)CC1 | -14% | 
CCOc1ccc(-n2ccnc2SCC(=O)Nc2cc(C)ccc2C)cc1 | -58.9% | 
COc1cccc(CNC(=O)c2cc3c(-c4ccccc4F)nn(C)c3s2)c1 | -33.5% | 
O=C(Cn1cc(S(=O)(=O)Cc2ccccc2Cl)c2ccccc21)Nc1cccc(C(F)(F)F)c1 | -23.9% | 
O=C(c1ccc2c(c1)CCN2S(=O)(=O)c1ccc(Cl)cc1)N1CCN(c2ccccc2F)CC1 | -26.4% | 
